Compound activity from PubChem BioAssay.
Shown is part of a subset that was picked to be rich in hits.
hNpr1 antagonist: Natriuretic polypeptide receptor (hNpr1) antagonism - Primary qHTS; Atrial natriuretic peptide receptor 1 (Homo sapiens), P16066; HEK293 hNpr1 GloSensor cGMP, ANP-stimulated luminescence; Potency, µM (series often up to 46.3 µM), without a hit: at the top dose activity change, negative = inhibition, actives largely listed as inhibitors; 76,000 compounds, 1.6% hits; AID 1347048, 2019; note: % is set by controls: 0 for no effect and ±100 for the full control effect; nearly all actives have a fitted effect of over 60% in size
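HEK293 cells stably expressing human Npr1 and cGMP GloSensor pGS-40F, loaded 2 h with 2% GloSensor reagent, given compound 30 min at room temperature. Luminescence read before and 20 min after 0.1 nM hNppA.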
GPT2 inh: Primary qHTS assay for inhibitors of Glutamate pyruvate transaminase 2 (GPT2); Recombinant GPT2, coupled pyruvate oxidase/HRP Amplex Red fluorescence; Potency, µM (doses to about 57.7 µM), inactives show at the highest dose activity change, negative = inhibition, most hits filed as inhibitors; 100,000 compounds, 0.25% hits; AID 1671188, 2021; active = well fitted inhibition curve with a large enough effect; inconclusive = small, poorly fitted or top-dose-only effect; note: % is set by controls: 0 for no effect and ±100 for the full control effect; nearly all actives have a fitted effect of over 60% in size
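GPT2 10ng/uL, a-KG 250uM, L-Ala 2mM, HEPES pH7.5 + 0.0001% Tween; 30 min RT. Then Amplex mix (PO/HRP/ThPP), 30 min RT dark, fluorescence. AOA 50uM used as positive control.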
NPR1 antag cnf: Natriuretic polypeptide receptor (hNpr1) antagonism - Confirmation; shares compounds with hNpr1 antagonist; Potency, µM (series often up to 57.6 µM), inactives show at the top dose activity change, negative = inhibition, usual class: inhibitors; 1,400 compounds, 76% hits; HEK293 hNpr1 cGMP GloSensor luminescence, ANP-stimulated; AID 1347044, 2019; note: nearly all actives have a fitted effect of over 70% in size
NPR2 antag: Natriuretic polypeptide receptor (hNpr2) antagonism - Subtype selectivity assay. shares compounds with hNpr1 antagonist. HEK293 hNpr2 GloSensor cGMP luminescence, CNP-stimulated. Potency, µM (top dose mostly 57.6 µM), without a hit: at the top dose activity change, negative = inhibition, most hits filed as inhibitors. 1,400 compounds, 67% hits. AID 1347046, 2019; note: nearly all actives have a fitted effect of over 70% in size
FLuc counter: Natriuretic polypeptide receptor (hNpr1) antagonism - Confirmation firefly luciferase (FLuc) inhibition counterscreen | shares compounds with hNpr1 antagonist | purified FLuc enzyme, luminescence, Km substrate | Potency, µM (top dose mostly 57.6 µM), inactives show at the top dose activity change, negative = inhibition, most hits filed as inhibitors | 1,400 compounds, 0.7% hits | AID 1347047, 2019; active = well fitted inhibition curve with a large enough effect; inconclusive = small, poorly fitted or top-dose-only effect; note: 0% is about no effect
GloSensor cGMP: Natriuretic polypeptide receptor (hNpr1) antagonism - Counterscreen GloSensor control cell line; Potency, µM (highest dose often 57.6 µM), inactives show at the highest dose activity change, negative = inhibition, hits mostly inhibitors; 1,400 compounds, 69% hits; HEK293 GloSensor cGMP, SNP-stimulated, luminescence; shares compounds with hNpr1 antagonist; note: % is set by controls: 0 for no effect and ±100 for the full control effect; nearly all actives have a fitted effect of over 70% in size
* = called active by the depositor; i = inactive; ? = inconclusive; nt = not tested or not shown; [ ] = dose if it differs, or a comment. Unless noted, calls come from the whole dose curve. Potency is the fitted concentration of half-maximal effect.

SMILES	hNpr1 antagonist	GPT2 inh	NPR1 antag cnf	NPR2 antag	FLuc counter	GloSensor cGMP
O=C(c1cccc(Br)c1)N1CCN(c2cc(-c3cccs3)[nH]n2)CC1	-30%	i	?	?	-2%	-11%
CNC(=O)c1cccc(-c2cnc(Nc3ccccc3)c3c2CCO3)c1	-6%[70.6 µM]	5%[88.5 µM]	nt	nt	nt	nt
COc1cccc(Cc2nc(C3CC(=O)N(Cc4ccccc4OC)C3)no2)c1 (stereo not drawn)	1%	i	nt	nt	nt	nt
O=C(NCc1ccc(Cl)cc1)C1CCN(c2cc(C(F)(F)F)ncn2)CC1	11µM*	-5%	19µM*	19µM*	1%	15µM*
Cc1ccc(C(=O)N2CCC3(CC2)CC(N(Cc2ccccc2)C2CC2)CCO3)cc1F (stereo not drawn)	11µM*	i	24µM*	?	-3%	27µM*
Cc1ccccc1-c1cnc2[nH]cc(CC(=O)NC3CC3)c2c1	14µM*	-4%[88.5 µM]	13µM*	18µM*	13%[86.2 µM]	13µM*
COCCCn1c(=O)c(C(=O)N2CCN(C(=O)c3ccc(Cl)cc3)CC2)nc2cccnc21	nt	i	nt	nt	nt	nt
CCNC(=O)CC1=CSC2=NC(C)=C(C(=O)Nc3ccccc3)C(c3ccc(F)cc3)N12 (stereo not drawn)	?	i	?	-28%	-2%	-18%
CC(C)NC(=O)N1CCNc2cnc(Nc3cccc(F)c3)nc2C1	?	-13%[88.5 µM]	nt	nt	nt	nt
O=C1c2c(nc(COc3cc(F)cc(F)c3)n2Cc2ccccc2)NCCN1Cc1ccccc1F	-19%	-5%	nt	nt	nt	nt
COc1ccccc1CC(=O)N1CCC(Cc2nc(-c3ccc(F)cc3)no2)CC1	1.3µM*	1%	2.4µM*	2.4µM*	4%	1.9µM*
Cc1nn(C)cc1C(C)NC(=O)CN1CCCc2nc(-c3ccccc3)ncc2C1=O (stereo not drawn)	?	i	?	-29%	3%	-20%
COc1cc(C(=O)N2CCCN(c3cc(-c4ccc(F)cc4)[nH]n3)CC2)cc(OC)c1OC	-1%	-5%	nt	nt	nt	nt
CN(Cc1ccccc1)C1CCOC2(CCN(S(=O)(=O)c3ccc(F)cc3)CC2)C1 (stereo not drawn)	0%	i	nt	nt	nt	nt
O=C1Nc2ccccc2CN(CC2CC2)C12CCNCC2	nt	-11%	nt	nt	nt	nt
COCC(=O)N1CCCC(c2nn(C)c(=O)n2C(C)C)C1 (stereo not drawn)	0%	-4%	nt	nt	nt	nt
Cc1ccc(C(=O)N2CCCC3(CCNCC3)CC2)c2ccccc12	11%	-11%	nt	nt	nt	nt
COc1ccc(-c2cnc([C@@H]3COCCN3Cc3ccccc3)[nH]2)cc1	-22%[70.6 µM]	i	nt	nt	nt	nt
Cc1ccc(CNC(=O)c2cc3n(n2)CC(c2ccc(Cl)cc2)OC3)cc1 (stereo not drawn)	?	-1%	nt	nt	nt	nt
Cc1ccc(-c2cccc(CN3CCCC(N[S+](=O)([O-])c4c(C)noc4C)C3)c2)cc1Cl (stereo not drawn)	nt	-8%	nt	nt	nt	nt
CCNC(=O)Nc1ccc2c(c1)CN(Cc1ccc(Cl)cc1)C(=O)C(C)O2 (stereo not drawn)	-25%	i	nt	nt	nt	nt
O=C(NCc1ccc(Cl)cc1)c1cc2n(n1)CC(c1ccc(Cl)cc1)OC2 (stereo not drawn)	?	4%	nt	nt	nt	nt
COCC1CN(S(=O)(=O)c2ccc(F)c(Cl)c2)CC12CCNCC2 (stereo not drawn)	-17%	i	nt	nt	nt	nt
Cc1cccc(N2CCN(C(=O)c3noc(-c4ccc5c(c4)OCO5)n3)CC2)c1	-1%	-2%	nt	nt	nt	nt
COc1cccc2c1OCC(C(=O)NCCc1noc(-c3ccccc3)n1)C2 (stereo not drawn)	4%	-7%	nt	nt	nt	nt
SMILES	hNpr1 antagonist	GPT2 inh	NPR1 antag cnf	NPR2 antag	FLuc counter	GloSensor cGMP
Cn1cccc1C(=O)N[C@H]1C[C@@H](C(=O)O)N(C(=O)CSCC(=O)N2C[C@@H](NC(=O)c3cccs3)C[C@H]2C(=O)O)C1	2%	0%	nt	nt	nt	nt
Cc1ccc(C2=NC3(CCN(C(=O)c4cc(F)ccc4Cl)CC3)ON2)cc1	-15%	-5%	nt	nt	nt	nt
COCCc1noc(-c2ccccc2OC2CNC2)n1	9%	i	nt	nt	nt	nt
OCC1(CCOc2ccccc2)CCCN(c2ncnc3sccc23)C1 (stereo not drawn)	1.8µM*	-9%	2.7µM*	3.9µM*	0%	2.2µM*
Cc1nn2c(c1-c1ccccc1C(N)=O)N(C(=O)c1ccccc1)CCC2	0%[70.6 µM]	-3%[88.5 µM]	nt	nt	nt	nt
O=C(NCc1ccc(F)cc1F)c1cc2n(n1)CC(c1ccc3c(c1)OCO3)OC2 (stereo not drawn)	-23%	0%	nt	nt	nt	nt
Fc1ccc(-c2cnc3n2C[C@H](CNCc2ccccn2)OC3)cc1	-4%[70.6 µM]	-22%[88.5 µM]	nt	nt	nt	nt
COc1ccc(C(=O)N2CCC(Cc3nc(C(C)C)no3)CC2)cc1OC	?	i	nt	nt	nt	nt
O=C(N1CCC(n2cc(-c3nc(-c4ccccc4)no3)nn2)C1)C1(c2ccccc2)CC1 (stereo not drawn)	?	3%	nt	nt	nt	nt
CCOc1ccc(C(=O)N2CCCN(c3cc(-c4ccc(Cl)cc4)[nH]n3)CC2)cc1	?	i	19µM*	22µM*	4%	17µM*
CC1(CCCCc2ccccc2)COc2ccc(C(=O)N3CC(O)C3)cc2N1 (stereo not drawn)	35µM*	-8%[88.5 µM]	40µM*	35µM*	1%[86.2 µM]	31µM*
Cc1noc(C)c1CCCNC(=O)c1ccc(N2CCC[C@H]2CO)nc1	2%	1%	nt	nt	nt	nt
CC(C)c1noc(-c2cn(C3CCN(C(=O)c4cccc(Cl)c4)C3)nn2)n1 (stereo not drawn)	?	-1%	24µM*	27µM*	7%	22µM*
O=C(NCc1cccc(F)c1)c1nc2c(o1)CCN(CCCc1ccccc1)CC2	-2%[70.6 µM]	i	nt	nt	nt	nt
Cc1nc(N2CCC(NCCc3cccnc3)CC2)c2ccsc2n1	3%	i[11.5 µM]	nt	nt	nt	nt
CCOc1ccccc1N1CCN(C(=O)CCn2ccn3nc4c(c3c2=O)CCCC4)CC1	?	i	?	?	1%	-2%
O=S(=O)(NC[C@H]1Cn2c(-c3ccc(F)cc3)cnc2CO1)c1ccc(Cl)cc1	?	-11%[88.5 µM]	nt	nt	nt	nt
O=C(c1cc(F)ccc1F)N1CCC(Cc2nc(-c3ccccc3)no2)CC1	5.6µM*	i	7.7µM*	9.7µM*	-15%	8.6µM*
CCOc1ccccc1C(=O)N1CCN(C(=O)c2nnn3c2COC(c2ccccc2)C3)CC1 (stereo not drawn)	0%	5%	nt	nt	nt	nt
Cc1cccc(-n2ncc3c2CCCC3NC(=O)c2c(F)ccc(F)c2F)c1C (stereo not drawn)	5µM*	i	11µM*	11µM*	1%	8.6µM*
CNC(=O)[C@@H]1CN(S(=O)(=O)c2cccs2)C[C@H]1c1nc(C)no1	3%	2%	nt	nt	nt	nt
